Inconclusive results are not listed. Values without a mark were called inactive. Calls of active or inactive are those of the source. Unless noted, calls come from the whole dose curve.

Experimental findings from PubChem BioAssay (Tox21) are described below.

Test [1] is described as follows: qHTS assay to identify small molecule agonists of the vitamin D receptor (VDR) signaling pathway - cell viability counter screen (AID 743224; active = well fitted cell-killing curve with a large enough effect in the repeat runs; note: series mostly up to about 63 µM; % is set by controls: 0 for no effect and ±100 for the full control effect; nearly all actives have a fitted effect of over 50% in size). The method in brief: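 Counter screen run in the same wells as the VDR-bla reporter assay: CellTiter-Glo luminescence, 30 min at room temperature, after 16 h compound treatment at 37C of cells pre-plated for 4 h.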
(In general: qHTS replaces the single test concentration by a dilution series.)

Test [2] can be described thus: qHTS assay to identify small molecule antagonists of the vitamin D receptor (VDR) signaling pathway - cell viability counter screen (AID 743225; active = well fitted cell-killing curve with a large enough effect in the repeat runs; note: % is set by controls: 0 for no effect and ±100 for the full control effect; nearly all actives have a fitted effect of over 50% in size). In a few lines:
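Viability counter screen run in the same wells as the beta-lactamase reporter assay: HEK 293T VDR-UAS-bla cells, 16 h compound exposure at 37C with 3 nM (final) 1-alpha,25-dihydroxyvitamin D3. CellTiter-Glo luminescence, 30 min, room temperature.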

A short description of test [3]: qHTS assay to identify small molecule agonists of the NFkB signaling pathway - cell viability counter screen (AID 1159515). Note: series mostly up to about 61 µM; % is set by controls: 0 for no effect and ±100 for the full control effect; nearly all actives have a fitted effect of over 55% in size. The method in brief:
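Read by CellTiter-Glo luminescence (30 min, room temperature) in the wells also used for the beta-lactamase FRET read. ME-180 NFkB-bla cells at 2,000 per well were plated overnight, then exposed to compound for 5 hr at 37 C.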

The nature of test [4]: qHTS assay to identify small molecule agonists of the endoplasmic reticulum stress response signaling pathway (AID 1159516; active = well fitted activation curve with a large enough effect in the signal ratio in the repeat runs, not every such curve was filed as active; the % refers to the signal ratio; note: potency is the fitted concentration of half-maximal effect; for activation: % is set by controls: 0 for no effect and ±100 for the full control effect). The method in brief: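 Ratiometric FRET readout (405 nm excitation; 460 and 530 nm emission) of a beta-lactamase gene driven by the ER stress response element, after 2 hr substrate loading. HeLa ESRE-bla cells were seeded overnight and treated with compounds for only 5 hr at 37 C.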

Test [5] can be described thus: qHTS assay to identify small molecule agonists of the endoplasmic reticulum stress response signaling pathway - cell viability counter screen (AID 1159517). Note: series mostly up to about 61 µM; % is set by controls: 0 for no effect and ±100 for the full control effect; nearly all actives have a fitted effect of over 50% in size. The method in brief: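 After overnight attachment, ESRE-bla HeLa cells were treated with Tox21 library compounds for 5 hr. CellTiter-Glo luminescence, read 30 min post-addition at room temperature, reported viability.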

A short description of test [6]: qHTS assay to identify small molecule antagonists of the retinoid-related orphan receptor gamma (ROR-gamma) signaling pathway - cell viability counter screen (AID 1159520; active = well fitted cell-killing curve with a large enough effect in the repeat runs; note: % is set by controls: 0 for no effect and ±100 for the full control effect; nearly all actives have a fitted effect of over 50% in size). The method in brief: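 Cytotoxicity was read from cellular ATP (CellTiter-Glo luminescence) after 16 hr at 37 C with 1 uM doxycycline induction. The inducer was added 2 hr after compound transfer to Tet-on ROR gamma CHO cells.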

Test [7] can be described thus: qHTS assay to identify small molecule agonists of the AP-1 signaling pathway - cell viability counter screen (AID 1159525). Note: nearly all actives have a fitted effect of over 55% in size. The method in brief: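 Intracellular ATP by Cell Titer Glo luminescence (30 min, RT) in the same ME-180 AP-1-bla wells after the 5 h compound exposure at 37 °C. Normalised to tetra n-octyl ammonium bromide and DMSO controls.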
The nature of test [8]: qHTS assay to identify small molecule agonists of the AP-1 signaling pathway (AID 1159526). Note: % is set by controls: 0 for no effect and ±100 for the full control effect.
Test [9] has as its target Retinoic acid receptor RXR-alpha (Homo sapiens) (UniProt P19793). Put plainly: qHTS assay to identify small molecule agonists of the RXR signaling pathway (AID 1159527). Note: % is set by controls: 0 for no effect and ±100 for the full control effect; nearly all actives have a fitted effect of over 35% in size. In a few lines:
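Agonist mode; 9-cis retinoic acid positive control. HEK 293T UAS-bla reporter cells, 2% charcoal-stripped FBS, 16 hr compound exposure at 37 C/5% CO2. LiveBLAzer B/G FRET substrate 2 hr RT; ex 405, em 460/530 nm.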

Retinoic acid receptor RXR-alpha (Homo sapiens), sequence (P19793 whole entry, looked up): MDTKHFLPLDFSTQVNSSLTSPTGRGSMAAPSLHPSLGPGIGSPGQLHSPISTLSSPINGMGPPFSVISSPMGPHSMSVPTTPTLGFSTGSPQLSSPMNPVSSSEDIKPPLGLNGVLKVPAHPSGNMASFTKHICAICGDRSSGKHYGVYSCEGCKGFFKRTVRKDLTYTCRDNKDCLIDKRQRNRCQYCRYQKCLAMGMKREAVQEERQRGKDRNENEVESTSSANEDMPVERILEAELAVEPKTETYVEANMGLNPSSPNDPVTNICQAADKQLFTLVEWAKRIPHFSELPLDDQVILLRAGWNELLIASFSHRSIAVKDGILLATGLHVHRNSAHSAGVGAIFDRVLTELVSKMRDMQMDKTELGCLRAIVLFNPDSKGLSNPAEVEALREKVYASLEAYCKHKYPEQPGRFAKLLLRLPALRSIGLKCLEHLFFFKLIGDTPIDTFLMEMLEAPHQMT

As to `CCCCCCc1ccc(-c2ccc(C#N)cc2)cc1`, the Potency entry in test [1], in test [2], in [3], in test [4], in test [5] and in test [6] was “inactive” each time. In addition, the Potency result in test [7] and in test [8] was “inactive” throughout.
Turning to `O=C(O)CNCC(=O)O`, the viability change, negative = cytotoxic in [2] was -0.385% [at 6.95 µM]; in [7], 2.06% [at 6.97 µM]. Moreover, the activity, negative = cytotoxic in test [3] was 11.1% [at 6.95 µM]. The activation in test [4] is -0.0292% [at 6.95 µM]; in test [8] it was -4.84% [at 6.97 µM]; in test [9], 1.94% [at 6.98 µM]. In addition, the activity change, negative = cytotoxicity in test [5] is -2.31% [at 6.95 µM]. Besides, the activity, negative = cytotoxicity in test [6] was 0.267% [at 8.39 µM].
With `CC/C=C\CCOC(=O)CC`, the Potency result in test [2], in test [3], in [4], in test [5], in test [6] and in [7] was “inactive” throughout. The Potency result in test [8] and in [9] was “inactive” each time.
As to `CC(C)C[C@H]1C(=O)N2CCC[C@H]2[C@]2(O)O[C@](NC(=O)[C@@H]3C=C4c5cccc6[nH]c(Br)c(c56)C[C@H]4N(C)C3)(C(C)C)C(=O)N12`, the Potency result in [1], in [2], in test [3], in [4], in test [5] and in [6] was “inactive” throughout. For the same compound, the Potency result in test [7] and in [8] was “inactive” each time.
On to `CC(CC=O)c1ccccc1` (stereo unspecified), for which the Potency result in [1], in test [2], in test [3], in test [4], in [5] and in test [6] was “inactive” each time. The Potency entry in [7] and in test [8] was “inactive” in each case.
As to `O=C(O)c1nc(Cl)c(Cl)c(Cl)c1Cl`, the Potency entry in [1], in [3], in test [4], in [5], in [6] and in [7] was “inactive” in each case. Moreover, the Potency entry in [8] was “inactive”.
For the compound `COC(C)OC`, the Potency entry in test [2], in test [3], in test [4], in test [5], in test [6] and in [7] was “inactive” throughout. For the same compound, the Potency result in test [8] and in [9] was “inactive” in each case.
For `Brc1c2ccccc2cc2ccccc12`, the Potency result in [1], in [2], in [3], in test [5], in test [6] and in [7] was “inactive” in each case. In addition, the Potency entry in test [8] and in test [9] was “inactive” each time. Also, the Potency in [4] was 49.5 µM (active).
Regarding `O=C(O)c1ccc(-n2nc(-c3ccccc3O)nc2-c2ccccc2O)cc1`, the Potency result in test [2], in [3], in [4], in [5], in test [6] and in test [7] was “inactive” in each case. For the same compound, in test [8], the Potency entry was “inactive”.
Take `CC(C)(COC(=O)c1ccccc1)COC(=O)c1ccccc1`: the Potency result in test [1], in test [3], in test [4], in test [5], in test [6] and in test [7] was “inactive” in each case. Moreover, the Potency result in test [8] is “inactive”.
`S=C([S-])NCCNC(=S)[S-].[Mn+2]`: the Potency entry in [1], in test [2], in test [3], in [4], in test [5] and in test [6] was “inactive” each time. In addition, the Potency entry in test [7] and in test [8] was “inactive” throughout.
In the case of `Brc1c2ccccc2c(Br)c2ccccc12`, the viability change, negative = cytotoxic in [2] was -26.5% [at 6.95 µM]; in test [7] it was 0.0847% [at 6.97 µM]. In addition, the activity, negative = cytotoxic in test [3] was -0.607% [at 6.95 µM]. In [4], the Potency was 0.882 µM (active). For the same compound, the activity change, negative = cytotoxicity in test [5] is -1.22% [at 6.95 µM]. Besides, the activity, negative = cytotoxicity in test [6] was 12% [at 8.39 µM]. In addition, the activation in [8] was -11.4% [at 6.97 µM].
As to `COC(=O)c1ccc(I)cc1S(=O)(=O)NC(=O)Nc1nc(C)nc(OC)n1`, the Potency result in test [1], in [3], in [4], in [5], in test [6] and in test [7] was “inactive” in each case. Moreover, in [8], the Potency entry was “inactive”.
With `CN(C)C(=O)NC1(c2ccccc2)CCN(CC[C@@]2(c3ccc(F)c(F)c3)CN(C(=O)c3ccccc3)CCO2)CC1`, the Potency entry in test [1], in test [2], in test [3], in test [4], in [5] and in test [6] was “inactive” throughout. The Potency result in test [7] and in test [8] was “inactive” each time.
For `O=C(NCC1CN(c2ccc(N3CCOCC3=O)cc2)C(=O)O1)c1ccc(Cl)s1` (stereo unspecified), the Potency entry in test [2], in test [3], in test [4], in test [5], in test [6] and in test [7] was “inactive” in each case. The Potency result in test [8] and in test [9] was “inactive” throughout.
As to `O=C(O)c1ccccc1Cl`, the Potency result in test [1], in test [2], in test [3], in test [4], in test [5] and in test [6] was “inactive” throughout. Further, the Potency entry in test [7], in [8] and in [9] was “inactive” in each case.
For `CC(=O)c1cccc([N+](=O)[O-])c1`, the Potency result in test [1], in test [2], in test [3], in [4], in [5] and in [6] was “inactive” each time. In addition, the Potency entry in [7] and in test [8] was “inactive” throughout.
Consider `NCCCN1CCOCC1`, for which the Potency entry in [1], in test [2], in test [3], in [4], in test [5] and in test [6] was “inactive” each time. For the same compound, the Potency entry in [7] and in test [8] was “inactive” throughout.
